Screening results: PubChem BioAssay, National Center for Advancing Translational Sciences (NCATS)
Rows were chosen to be rich in hits. Some 19% of all compounds tested hit in one or more screens of this group.
IL1B secr inh – inhibitors of inflammasome signaling (IL-1 beta secretion). THP-1 LPS/ATP IL-1B secretion, AlphaLISA, 16 h; active compounds read low. 360,000 tested, 4.7% active. activity change, % at 57.5 µM. AID 743279; in the data active = activity change below about -50%; inconclusive = mostly about -30% to -49%
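Secreted IL-1B measured by AlphaLISA bead assay after 16 h compound exposure of THP-1 cells; compounds (final up to 57.5 uM) added 1 h before LPS (250 ng/mL) and ATP (1.25 mM) stimulation; lower signal means less secretion.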
DT40 TDP1 no CPT – qHTS for Inhibitors of human tyrosyl-DNA phosphodiesterase 1 (TDP1): qHTS in cells in absence of CPT | DT40 Tdp1-/- hTDP1 cells, no CPT, ATP luminescence, 48 h | AID 686978, 2013 | Potency, µM (series often up to 46.2 µM), most hits filed as inhibitors | 420,000 tested, 15% active; note: nearly all actives have a fitted effect of over 55% in size
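Readout: luminescence from CellTiter-Glo after 30 min in the dark at RT. Cells: DT40 Tdp1-/- with stable hTDP1, 400/well. Exposure: compounds alone, ≥48 hr, 37 °C.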
HT1080NT lethal – kills 2HG-producing HT-1080-NT fibrosarcoma cells | HT-1080-NT fibrosarcoma viability, CellTiter-Glo ATP luminescence, 48 h | Potency, µM (top dose mostly 46.1 µM), usual class: cytotoxic | 360,000 tested, 1.6% active;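 note: NT is the 2HG producing partner of a matched IDH1 knockdown line; nearly all actives have a fitted effect of over 55% in size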
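Read-out is CellTiter-Glo luminescence after 10 minutes at room temperature, following 48 hours' compound treatment of HT-1080-NT cells (750 cells/well, RPMI, 5% FBS, 37 degrees C).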
HT1080 IDH1KD tx – kills HT-1080 cells with IDH1 knockdown. HT-1080 IDH1 knockdown viability, ATP luminescence, 48 h. Potency, µM (series often up to 46.1 µM), actives largely listed as cytotoxic. 360,000 tested, 2% active. AID 686971
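CellTiter-Glo luminescence after 48 h compound exposure at 37 degrees C of IDH1-knockdown HT-1080 cells in 5% FBS RPMI. %Activity scaled between DMSO wells and cell-free media wells, with curves fitted and assigned curve classes.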
TDP1 cell CPT – growth inhibition of DT40 Tdp1-/-;hTDP1 cells with camptothecin (screen for TDP1 inhibitors). chicken DT40 Tdp1-/-;hTDP1 cells + 20 nM CPT, ATP luminescence, 48 h. Potency, µM (series often up to 46.2 µM), hits mostly inhibitors. 420,000 tested, 12% active; note: nearly all actives have a fitted effect of over 55% in size
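Chicken DT40 Tdp1-/- cells complemented with human TDP1, 400 cells/well, exposed to compounds plus 20 nM camptothecin for at least 48 h at 37 C; viability read as ATP content by CellTiter-Glo luminescence.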
Hits are given with their value. Unless noted, calls come from the whole dose curve; as a rule, active = well fitted curve in the direction sought with a large enough effect; inconclusive = small, poorly fitted or top-dose-only effect, or another doubt; inactive = no such curve, though single readings can be large; an effect the other way counts as inactive or inconclusive.

`O=C(N/N=C\c1ccc([N+](=O)[O-])o1)c1cncc(Br)c1` gave IL1B secr inh -79, DT40 TDP1 no CPT 6.5µM, HT1080NT lethal 21µM, HT1080 IDH1KD tx 16µM and TDP1 cell CPT 4.6µM.
Cc1[nH]c(-c2ccc(F)cc2)cc1C(=O)N1CCN(c2ccc(Cl)cc2)CC1 was read as IL1B secr inh inactive, DT40 TDP1 no CPT inconclusive, HT1080NT lethal inactive, HT1080 IDH1KD tx inactive and TDP1 cell CPT inconclusive.
COc1ccc(NC(=O)C2Cc3c(-c4ccc5c(c4)OCO5)ccnc3O2)cc1 (stereo not drawn) was read as IL1B secr inh inactive, DT40 TDP1 no CPT 8.2µM, HT1080NT lethal inconclusive, HT1080 IDH1KD tx inconclusive and TDP1 cell CPT 5.17µM.
For O=C(N/N=C/c1ccc(Cl)cc1Cl)C(=O)NC1CC1 the results were IL1B secr inh inactive, DT40 TDP1 no CPT inactive, HT1080NT lethal inactive, HT1080 IDH1KD tx inactive and TDP1 cell CPT inactive.
Cc1ccc(NC(=O)C(c2ccccc2)N2CCN(CC(=O)NC3CC3)CC2)cc1Cl (stereo not drawn) was read as IL1B secr inh inactive, DT40 TDP1 no CPT inconclusive, HT1080NT lethal inactive, HT1080 IDH1KD tx inactive and TDP1 cell CPT inconclusive.
CS(=O)(=O)Nc1cccc(NC(=O)c2cccc3c(-c4cccc(C(N)=O)c4)coc23)c1 was read as IL1B secr inh inconclusive, DT40 TDP1 no CPT inconclusive, HT1080NT lethal inconclusive, HT1080 IDH1KD tx inconclusive and TDP1 cell CPT 18µM.
O=C(N/N=C/c1cn(-c2ccccc2)nc1-c1cc2ccccc2o1)c1ccccc1Br was read as IL1B secr inh inactive, DT40 TDP1 no CPT 15µM, HT1080NT lethal inconclusive, HT1080 IDH1KD tx 12µM and TDP1 cell CPT 4.6µM.
CC[C@]12c3[nH]c4ccccc4c3CCN1C(=O)C(CC(=O)NCc1ccc(OC)c(OC)c1)C[C@@H]2C(=O)N1CCN(C(=O)C2CC2)CC1 (stereo partly drawn) was read as IL1B secr inh inactive, DT40 TDP1 no CPT inconclusive, HT1080NT lethal inactive, HT1080 IDH1KD tx inactive and TDP1 cell CPT inactive.
`Cc1ccc(NC(=O)CN2CCN(c3ccccn3)CC2)cc1S(=O)(=O)N(C)C` gave IL1B secr inh inactive, DT40 TDP1 no CPT inactive, HT1080NT lethal inactive, HT1080 IDH1KD tx inactive and TDP1 cell CPT inconclusive.
COc1ccc(C2CC(c3ccc4ccccc4c3OC(C)=O)=NN2C(C)=O)cc1 (stereo not drawn) was read as IL1B secr inh inactive, DT40 TDP1 no CPT 9.2µM, HT1080NT lethal inconclusive, HT1080 IDH1KD tx inconclusive and TDP1 cell CPT 10µM.
Screening CCCCn1nnnc1C(c1cc2ccccc2o1)N(C)Cc1ccccc1 (stereo not drawn) returned IL1B secr inh inactive, DT40 TDP1 no CPT 23µM, HT1080NT lethal inactive, HT1080 IDH1KD tx inactive and TDP1 cell CPT inconclusive.
Screening Cc1ccc(-c2ocnc2C(=O)N2CCOCC2)cc1 returned IL1B secr inh inactive, DT40 TDP1 no CPT inactive, HT1080NT lethal inactive, HT1080 IDH1KD tx inactive and TDP1 cell CPT inactive.
For C=CC(=O)Nc1sc2c(c1C(N)=O)CCCC2 the results were IL1B secr inh -109, DT40 TDP1 no CPT inconclusive, HT1080NT lethal inactive, HT1080 IDH1KD tx inactive and TDP1 cell CPT 15µM.
COc1ccc(CN2CCN(C3CCSCC3)CC2CCO)c(C)c1C (stereo not drawn) was read as IL1B secr inh inactive, DT40 TDP1 no CPT 16.4µM, HT1080NT lethal inactive, HT1080 IDH1KD tx inactive and TDP1 cell CPT 18.4µM.
`COc1ccc(Cl)cc1NC(=O)C(C)N(C)Cc1cccc(Cl)c1Cl` (stereo not drawn) gave IL1B secr inh inactive, DT40 TDP1 no CPT inconclusive, HT1080NT lethal inactive, HT1080 IDH1KD tx inactive and TDP1 cell CPT inconclusive.
Screening Cc1cnc2ccccc2c1C returned DT40 TDP1 no CPT inactive and TDP1 cell CPT inactive.
Screening Cc1nc(-c2ccccc2)sc1C(=O)NN returned IL1B secr inh inactive, DT40 TDP1 no CPT inactive, HT1080NT lethal inconclusive, HT1080 IDH1KD tx inconclusive and TDP1 cell CPT inactive.
For Clc1ccc(Cl)c2sc(N3CCCC3)nc12 the results were IL1B secr inh inactive, DT40 TDP1 no CPT inactive, HT1080NT lethal inactive, HT1080 IDH1KD tx inactive and TDP1 cell CPT inactive.
